Data published in ChEMBL document CHEMBL3433997, “St. Jude Leishmania screening dataset” (2016).
“And” between values parts separate entries of the source, which are not always exact repeats. Equal values may be shown once.

Tests used:
Type in all cases: functional
[1] = target: Solute carrier family 2, facilitated glucose transporter member 1 (Homo sapiens) (UniProt P11166); test: ST_JUDE_LEISH: Cytotoxicity at 2uM final concentration against transgenic Leishmania Mexicana promastigotes LmGLUT1 that are glucose transport deficient and complemented with the human glucose transporter GLUT1. Activity is measured by DNA content using SYBR green in vitro
[2] = target: Hexose transporter 1 (Plasmodium falciparum) (UniProt O97467); test: ST_JUDE_LEISH: Cytotoxicity at 2uM final concentration against transgenic Leishmania Mexicana promastigotes LmPfHT that are glucose transport deficient and complemented with the Plasmodium falciparum hexose transporter. Activity is measured by DNA content using SYBR green in vitro
[3] = target: Glucose transporter (Leishmania mexicana) (UniProt O61059); test: ST_JUDE_LEISH: Cytotoxicity at 2uM final concentration against transgenic Leishmania Mexicana promastigotes LmGT2 that are glucose transport deficient and complemented with the L. Mexicana glucose transporter 2. Activity is measured by DNA content using SYBR green in vitro

Sequence of Solute carrier family 2, facilitated glucose transporter member 1 (Homo sapiens) (P11166 whole entry): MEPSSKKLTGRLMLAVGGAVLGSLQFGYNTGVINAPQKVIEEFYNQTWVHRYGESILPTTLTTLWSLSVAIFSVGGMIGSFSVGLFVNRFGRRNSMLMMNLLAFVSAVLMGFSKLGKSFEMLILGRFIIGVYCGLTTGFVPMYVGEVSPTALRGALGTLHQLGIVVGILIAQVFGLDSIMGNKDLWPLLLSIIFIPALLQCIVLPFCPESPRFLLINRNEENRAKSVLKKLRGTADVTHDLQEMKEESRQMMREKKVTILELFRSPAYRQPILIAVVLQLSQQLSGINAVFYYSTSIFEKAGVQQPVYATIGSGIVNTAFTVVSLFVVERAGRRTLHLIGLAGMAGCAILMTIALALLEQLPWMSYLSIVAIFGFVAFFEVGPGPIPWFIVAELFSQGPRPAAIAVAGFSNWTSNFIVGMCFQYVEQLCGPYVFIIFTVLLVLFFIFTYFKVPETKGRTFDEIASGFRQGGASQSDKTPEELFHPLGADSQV

SMILES | inhibition [1] | inhibition [2] | inhibition [3]
O=C(N[C@@H](Cc1ccccc1)C(=O)NCCN1CCOCC1)c1ccc(O)c(-c2ccc(Cl)c(Cl)c2)c1 | 2.33% | 2.47% | 4.35%
CN1CCCN(c2ccnc3cc4c(cc23)N(C(=O)c2ccc(C(F)(F)F)cc2)CC4)CC1 | 5.22% | 5.41% | 7.79%
COc1ccc2ncc(F)c(CCN3CCC[C@H](CNCc4ccc5c(n4)NC(=O)CS5)C3)c2n1 | 5.76% | 5.3% | 0.75%
COc1cc(C2C(Oc3ccccc3)C(=O)N2Cc2ccc(F)cc2)cc(OC)c1OC (centres undefined) | 3.73% | 3.29% | 2.56%
COc1ccc(C(C(=O)NC2CCN(C[C@H](O)c3ccnc4ccc(OC)cc34)CC2)N2CCN(Cc3ccccc3)CC2)cc1 (some centres undefined) | 0.34% | 0.74% | -0.21%
COc1ccc(N2CCN(CCCCNC(=O)c3ccc(NC(=O)c4cc(C(F)(F)F)cc(C(F)(F)F)c4)cc3)CC2)cc1OC | 1.59% | 2.48% | 2.71%
Nc1cccc(CNCc2cccc(-c3csc(-c4nc5ccccc5[nH]4)c3)c2)c1 | 2.32% | 2.29% | 1.68%
Cc1cccc2nc(-c3ccc(-c4cccc(CNCCCNS(C)(=O)=O)c4)cc3)[nH]c12 | 0.32% | 0.24% | -0.36%
CCCc1cnc2nc(N)nc(N)c2c1C | -2.96% | -0.62% | 0.34%
CCC(C)NC(=O)Nc1ccc(-c2cccc(-c3nc4cccc(C)c4[nH]3)c2)cc1 (centres undefined) | 0.47% | 0.26% | -0.8%
Cc1ccoc1C(=O)Nc1ccc(-c2cccc(-c3nc4cccc(C)c4[nH]3)c2)cc1 | 2.21% | 2.54% | 1.34%
Cc1cc(NC2CCCC2)nc(Nc2ccc(F)cc2)n1 | 8.81% | 7.56% | 0.46%
N#Cc1cccc(NC(=O)Nc2ccc(CC(=O)N3CCc4cc(Cl)c(N5CCN(C/C=C/c6ccccc6)CC5)cc43)cc2)c1 | 2.33% | 4.39% | 2.7%
CC(C(=O)N1CCCC1)N1CCN(S(=O)(=O)c2ccc(C(C)(C)C)cc2)CC1 (centres undefined) | -0.57% | 0.46% | 4.07%
Cc1cc2ncn(-c3nccc(NCc4ccc(F)cc4)n3)c2cc1C | -0.72% | -1.37% | -0.57%
Nc1cccc(CNCc2cccc(-c3ccc(-c4nc5ccccc5[nH]4)cc3)c2)c1 | -1.29% | -0.89% | -0.37%
O=C1NC(c2ccc(N3CCCCCC3)cc2)Nc2ccccc21 (centres undefined) | 6.32% | 4.82% | 2.21%
COc1ccc(-c2ccc(NC(=O)c3ccc(Cl)cc3)cc2)cc1CN1CCC(O)CC1 | 3.31% | 2.62% | 2.54%
Cc1cc(N[C@@H](CC(C)C)C(=O)NCCOc2ccccc2)nc(NCCc2ccccc2)n1 | 1.89% | 0.4% | 2.69%
Cc1cc2nc(-c3ccc(/C=C/C(=O)NCc4ccc(Cl)c(Cl)c4)cc3)[nH]c2cc1C | 8.62% | 8.06% | 4.96%
FC(F)(F)c1ccc2[nH]c(-c3cccc(-c4ccc(CNCCN5CCNCC5)cc4)c3)nc2c1 | 2.75% | 2.47% | 1.97%
CCCc1cn2c3c(cc(C(=O)N[C@@H](Cc4ccccc4)[C@H](O)CNC4CCCCC4)cc13)N(C)S(=O)(=O)CC2 | 1.94% | 2.85% | 1.49%
Cc1nc2c(c(O)c1Cl)-c1ccc(Oc3cccc(C(F)(F)F)c3)cc1C2=O | 2.13% and 1.44% | 2.5% and 1.39% | 1.75% and 2.09%
Cc1cc(N2CCCCC2)nc2ccc(NC(=O)c3cncc(Br)c3)cc12 | 10.7% | 9.8% | 6.57%

SMILES | inhibition [1] | inhibition [2] | inhibition [3]
COc1ccc2nccc([C@@H](O)CN3CCC(NC(=O)c4cc5ccccc5[nH]4)CC3)c2c1 | 36% | 55.7% | 38.7%
N=C(N)Nc1nc(-c2cccc(NC(=O)NCc3ccc(OC(F)(F)F)cc3)c2)cs1 | 1.51% | 0.95% | 0.07%
Cc1cc(-c2ccc(CNCc3ccc(F)cc3)cc2)ccc1S(=O)(=O)NCCN1CCCC1 | 66.4% | 41.4% | -2.93%
Cc1cnc(-c2ccc(NC(=O)N3CCc4cc5nccc(N6CCN7CCC[C@H]7C6)c5cc43)c3ccccc23)o1 | 3.29% | 3.79% | 4.04%
COc1ccc(C23Oc4cc(OC)cc(OC)c4C2(O)C2(CC3c3ccccc3)SCCCS2)cc1 (centres undefined) | 0.76% | -0.16% | 1.15%
Cc1cccc2nc(-c3ccc(-c4ccc(NC(=O)C(C)CN(C)C)cc4)cc3)[nH]c12 (centres undefined) | 11.2% | 9.44% | 5.39%
Cc1[nH]c(C)c(-c2ccc(Nc3ccc(C(F)(F)F)cn3)cc2)c(=O)c1Br | 2.7% | 5.96% | 3.17%
CCN(CC)CCNc1ccnc2[nH]c3ccc(Cl)cc3c12 | 1.19% | -0.21% | -0.03%
COc1cc(Cc2cnc(N)nc2N)cc(OCCCCC2SC(=O)NC2=O)c1OC (centres undefined) | 2.3% | 0.84% | 1.34%
COc1cccc2cc(C(=O)N[C@@H](CC(C)C)C(=O)N[C@H](/C=N/NC(=O)Cc3cccnc3)CCc3ccccc3)oc12 | 3.03% | 5.36% | 1.75%
CN1CCC(NCc2ccc(-c3cccc(S(=O)(=O)NCC4CCCO4)c3)cc2)CC1 (centres undefined) | 0.62% | 3.18% | 6.61%
COc1cccc(-c2cc3c(NCc4ccncc4)nccc3s2)c1 | 3.12% | 3.46% | 0.82%
Cc1cc(N[C@@H](Cc2ccccc2)C(=O)NC2CCCC2)nc(NCCc2cccs2)n1 | 1.27% | 2.88% | 1.56%
COc1ccc2c(NN=Cc3cccc(C)n3)ccnc2c1 | 4.32% | 5.22% | 5.4%
CN1CCN(c2cc(NC(=O)Nc3cccc(Cl)c3Cl)ccc2Cl)CC1 | -2.56% | -2.86% | -2.68%
COc1ccc(-c2cccc(NC(=O)c3cccc(C#N)c3)c2)cc1CN1CCN(C)CC1 | 4.2% | 2.19% | 3.24%
Cc1cccc(Nc2nc(N[C@@H]3CCCNC3)nc3cc[nH]c(=O)c23)c1 | 92.3% | 85.2% | 83.4%
CNCCNCc1ccc(-c2ccc(-c3nc4cc(C(F)(F)F)ccc4[nH]3)s2)cc1 | 2.21% | 0.84% | 0.73%
CCOc1ccccc1C(=O)N1CCc2cc3nccc(N4CCN5CCC[C@H]5C4)c3cc21 | -0.64% | -0.67% | -0.44%
CC1CCc2sc(-c3nnc(SC(C)C(=O)NC4CC4)o3)cc2C1 (centres undefined) | -0.92% | 1.65% | 1.25%
COc1ccc(-c2nc(NC(=O)CS(=O)(=O)c3ccc(OC)cc3)sc2C)cc1 | 2.15% | 2.85% | 3.47%
O=C(Nc1ccc2c(c1)CCN2C1CCN(Cc2ccc(C(F)(F)F)cc2F)C1)c1ccco1 (centres undefined) | 1.38% | 0.47% | 1.6%
COc1ccc(NC(=O)C2CCN(CCCCCNC(=O)/C=C/c3ccc(Cl)c(Cl)c3)CC2)cc1 | 2.19% | 2.22% | 2.85%
COc1ccc(CNCc2ccc(-c3ccc(-c4nc5cc(F)ccc5[nH]4)cc3)cc2)cc1 | 5.49% | 5.38% | 1.74%
